APP transl inh: APP translation inhibition; actives 0.82% (n = 190,000); inhibition, % at 2 µM; SH-SY5Y APP 5'UTR-luciferase reporter, luminescence; AID 1285;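 active = inhibition above a set limit, derived from the sample mean plus 3 SD, cut at about 45% in these data; inconclusive = one replicate passes the limit while the other fails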
Ba/F3 V617F tox: lowers viability of Ba/F3 cells expressing EpoR and JAK2V617F. ATP luminescence. inhibition, % at 5.6 µM. actives 1.1% (n = 220,000). AID 1446;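 active = inhibition above the campaign mean plus 3 SD over all tested compounds, cut at about 24% in these data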;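 also: cytokine-independent growth of Ba/F3 cells driven by EpoR plus mutant JAK2; 0% = DMSO-treated cells and 100% = JAK inhibitor I control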
aSyn 5UTR inh: MLPCN primary screen, SNCA 5' untranslated region. alpha-synuclein 5'UTR reporter, inhibitor activity. inhibition, % (tested at 7.5 µM). actives 0.82% (n = 300,000). AID 1813; in the data active = inhibition above about 60%; inconclusive = no clear call, values can overlap the other calls;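 also: H4 neuroglioblastoma cells stably carrying SNCA 5'UTR luciferase fusion; 0% = DMSO wells and 100% = positive control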
KLF5 inh: kruppel-like factor 5 inhibition; DLD-1 KLF5 promoter-luciferase reporter, luminescence; inhibition, % at 5 µM; actives 0.23% (n = 290,000); AID 1700;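 active = inhibition above a per-plate limit of that plate's mean compound inhibition plus 3 SD, cut at about 60% in these data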;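 also: 0% = DMSO wells and 100% = LY294002 at 200 µM; higher means less KLF5 promoter-driven luciferase light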
BaF3 tox: reduces parental Ba/F3 cell viability, JAK2V617F counter-screen; CellTiter-Glo ATP luminescence; inhibition, % at 5.6 µM; actives 1.1% (n = 220,000); AID 1486;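 active = inhibition above a per-campaign cutoff, the mean inhibition of all tested compounds plus 3 SD, cut at about 27% in these data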;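 also: 0% = DMSO wells and 100% = JAK Inhibitor I control wells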
IEC-6 cytotox: IEC-6 cytotoxicity, counter-screen for KLF5 inhibitors. luminescence viability. inhibition, % at 5 µM. actives 0.78% (n = 290,000). AID 1825;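 also: 0% = plate median of test compound wells and 100% = cytotoxic reference compound wells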
IEC-6 tox confirm: IEC-6 cytotoxicity, confirmation assay; shares compounds with IEC-6 cytotox; IEC-6 rat intestinal epithelial viability, luminescence; inhibition, % at 5 µM; actives 63% (n = 1,900);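 also: 0% = vehicle and 100% = reference cytotoxic drug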
Active calls of the source: *; ? = inconclusive; . = no result given. Rows were chosen to be rich in hits. Some 2.2% of all compounds tested hit in one or more screens of this group. Rule as the data show it, unless noted: active = inhibition above about 22%; inactive = the rest.

SMILES	APP transl inh	Ba/F3 V617F tox	aSyn 5UTR inh	KLF5 inh	BaF3 tox	IEC-6 cytotox	IEC-6 tox confirm
CC(/C=N/NC(=O)c1cccc(F)c1)=C\c1ccccc1	.	.	-254	-48	.	28*	6
COc1ccc(NC(=O)c2c(N)no[n+]2[O-])cc1	18	-4	12	15	0	33*	28*
COc1ccc(C(=O)n2c(-c3ccco3)nc3ccccc32)cc1	50*	10	-100	25	8	48*	36*
CCc1ccc(C(=O)C(C)OC(=O)Cc2n[nH]c(=O)c3ccccc23)cc1 (stereo unspecified)	.	.	-44	16	.	25*	9
CCOc1ccc(S(=O)(=O)n2cc(F)c(=O)[nH]c2=O)cc1	4	44*	14	11	60*	86*	13
Nc1ccccc1C(=O)NNC1=C(C(=O)C(F)(F)F)CCC1	.	-1	-278	-29	3	34*	5
CSc1cccc(NC(=O)C2CCCN(S(=O)(=O)c3cccs3)C2)c1 (stereo unspecified)	.	.	-3	-11	.	-2	.
CC(OC(=O)c1ccc(-c2ccc([N+](=O)[O-])cc2)o1)C(=O)NC(N)=O (stereo unspecified)	.	-3	8	-13	1	-2	.
CC(=O)N1N=C(c2ccccc2)CC1c1ccc2c(c1)OCO2 (stereo unspecified)	.	.	-27	-30	.	-1	.
COc1ccc(S(=O)(=O)N(C)c2ccc(C(=O)NCC3CCCO3)cc2)cc1OC (stereo unspecified)	.	.	29	-53	.	3	.
Cc1ccc(C)c(Cn2c(C(=O)OC(C)C)cc3c2ccn3C)c1	-1	5	10	-1	2	29*	17
Cc1ccc(Nc2nc(-c3sc(N)nc3C)cs2)cc1	.	.	-134	-77	.	-1	.
COc1ccccc1NC(=O)C(C)OC(=O)C1CCN(S(=O)(=O)c2ccc(C)c(C)c2)CC1 (stereo unspecified)	.	.	30	.	.	.	.
COc1ccc(CCn2c(-c3ccc(OC)cc3)nc3c(c(=O)c4ccccc4n3C)c2=O)cc1	.	3	-45	-31	-5	6	.
O=C(CBr)c1ccc([N+](=O)[O-])c(CS(=O)(=O)c2ccc(Cl)cc2)c1	.	.	-24	-20	.	-4	.
Cc1cccc(C)c1-n1cccc1/C=C1\SC(=S)N(c2cccc(C(=O)O)c2)C1=O	-2	9	-28	-67	12	-3	.
COc1cc(/C=N/Nc2nc(C)nc3c2cnn3-c2ccccc2)ccc1O	50*	46*	-14	11	51*	32*	9
CCCC(=O)Nc1ccc2c(c1)nc(CN1CCN(C(=O)OCC)CC1)n2CC	.	.	-53	49	.	31*	18
O=C(C[n+]1ccc(C(=O)NCc2ccccc2)cc1)c1ccc2c(c1)OCCO2	7	-3	-21	20	2	4	.
CCOc1ccc(C(C)=O)cc1COc1cccnc1[N+](=O)[O-]	.	.	-45	31	.	28*	24*
O=c1c2nncn2c2cc(C(F)(F)F)ccc2n1CCNc1ncc(C(F)(F)F)cc1Cl	.	0	26	-36	-5	-6	.
O=c1[nH]c(/C=C/c2ccccc2Cl)nc2ccccc12	.	.	-265	-50	.	39*	24*
COc1cc(-c2noc(C)c2C#Cc2ccsc2)cc(OC)c1OC	.	.	69*	57	.	83*	61*
CCOC(=O)c1ccc(NC(=O)Cn2ncc(Cl)c(Cl)c2=O)cc1	96*	56*	-2	-1	63*	35*	32*
Cc1ccc(Nc2nc(-c3sc(C)nc3C)cs2)cc1	.	.	6	37	.	75*	52*
SMILES	APP transl inh	Ba/F3 V617F tox	aSyn 5UTR inh	KLF5 inh	BaF3 tox	IEC-6 cytotox	IEC-6 tox confirm
COc1ccc(C(=O)COc2ccc3c(C)cc(=O)oc3c2)cc1	.	.	-38	-31	.	-3	.
O=C(COC(=O)/C=C/c1ccc(C(F)(F)F)cc1)NC1CCS(=O)(=O)C1 (stereo unspecified)	.	.	-2	.	.	.	.
COc1cccc2sc(Nc3nc(-c4ccccn4)cs3)nc12	84*	51*	52	25	53*	89*	96*
CNC(=O)COC(=O)c1ccccc1Nc1ccccc1	-30	-2	-30	-2	1	-2	.
Nc1nn(-c2ccccc2)c(N)c1N=Nc1cccc(F)c1	.	84*	-57	-36	80*	77*	59*
O=C1c2ccccc2C(=O)c2[nH]cnc21	.	-2	18	-30	6	5	.
Nc1c(C(=O)NC2CC2)c2nc3ccccc3nc2n1-c1ccc2c(c1)OCO2	-4	-1	26	-22	3	-1	.
